Source: the supplement of paper PMC8371130
Where a name gives a salt, the structure may show the parent alone.

Tested on: HL-1
Experiment: relative cell viability (CellTiter-Glo) vs DMSO control (% of DMSO control); higher = more viable cells
In short: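 HL-1 mouse atrial cardiomyocytes were plated in 384-well plates at 1000 cells per well together with compounds at 40, 200, 1000 or 5000 nM in 0.01% DMSO. One day later, cells went to a hypoxic workstation (1% O2) for 48 h, then were reoxygenated for 24 h in a normal incubator, or stayed in normoxia for the same time. Cell viability was read by CellTiter-Glo luminescence and normalised to vehicle-treated control cells.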

[1] = oxygen condition: hypoxia 48 h (1% O2) + reoxygenation 24 h, 40 nM
[2] = oxygen condition: hypoxia 48 h (1% O2) + reoxygenation 24 h, 200 nM
[3] = oxygen condition: hypoxia 48 h (1% O2) + reoxygenation 24 h, 1000 nM
[4] = oxygen condition: hypoxia 48 h (1% O2) + reoxygenation 24 h, 5000 nM
[5] = oxygen condition: normoxia 72 h, 40 nM
[6] = oxygen condition: normoxia 72 h, 200 nM
[7] = oxygen condition: normoxia 72 h, 1000 nM
[8] = oxygen condition: normoxia 72 h, 5000 nM

Row | Structure (SMILES) | relative cell viability [1] | relative cell viability [2] | relative cell viability [3] | relative cell viability [4] | relative cell viability [5] | relative cell viability [6] | relative cell viability [7] | relative cell viability [8]
1 | Nc1nc2[nH]cnc2c(=S)[nH]1 [Thioguanine] | 97.1 | 79.2 | 65.6 | 24.5 | 82.9 | 75.5 | 64 | 22.5
2 | Nc1cccc2c1CN(C1CCC(=O)NC1=O)C2=O (stereo not drawn) [Lenalidomide] | 108 | 110 | 109 | 111 | 113 | 117 | 117 | 114
3 | O=C(CCNNC(=O)c1ccncc1)NCc1ccccc1 [Nialamide] | 107 | 109 | 108 | 113 | 96.2 | 105 | 104 | 138
4 | O=P(O)(O)C(Cl)(Cl)P(=O)(O)O [Clodronate Disodium] | 114 | 114 | 114 | 115 | 117 | 111 | 113 | 113
5 | CN(C)CC/C=C1/c2ccccc2COc2ccc(CC(=O)O)cc21 [Olopatadine hydrochloride] | 93 | 92.6 | 92.2 | 99.1 | 89.6 | 91.6 | 97.1 | 102
6 | CC(=O)OCC[N+](C)(C)C [Acetylcholine chloride] | 93.2 | 99.1 | 101 | 106 | 91.7 | 101 | 104 | 106
7 | COC(=O)N[C@H](C(=O)N[C@@H](Cc1ccccc1)[C@@H](O)CN(Cc1ccc(-c2ccccn2)cc1)NC(=O)[C@@H](NC(=O)OC)C(C)(C)C)C(C)(C)C [Atazanavir sulfate] | 104 | 101 | 105 | 108 | 101 | 97 | 98.5 | 116
8 | CC(C)(C)NC(=O)[C@H]1CC[C@H]2[C@@H]3CC[C@H]4NC(=O)C=C[C@]4(C)[C@H]3CC[C@]12C [Finasteride] | 100 | 106 | 106 | 117 | 115 | 110 | 111 | 113
9 | CC(=O)OCC(=O)[C@@]1(O)CC[C@H]2[C@@H]3CCC4=CC(=O)CC[C@]4(C)[C@H]3C(=O)C[C@@]21C [Cortisone acetate] | 99.7 | 98.2 | 98.1 | 108 | 94.7 | 94.2 | 93.2 | 103
10 | CCOC(=O)C1=C(C)NC(C)=C(C(=O)OC)C1c1cccc(Cl)c1Cl (stereo not drawn) [Felodipine] | 101 | 105 | 88.9 | 98.7 | 99.1 | 101 | 98 | 101
11 | O=C(O)/C=C/c1ccc(Cn2ccnc2)cc1 [Ozagrel] | 102 | 97.4 | 85.7 | 29.5 | 105 | 107 | 90 | 18
12 | COC(=O)C1=C(C)NC(C)=C(C(=O)OC)C1c1ccccc1[N+](=O)[O-] [Nifedipine] | 96.4 | 77.6 | 85.4 | 63.7 | 105 | 80.7 | 75.6 | 59
13 | NC(=O)CC[C@H](N)C(=O)O [L-Glutamine] | 98.4 | 99.1 | 103 | 105 | 102 | 97.4 | 114 | 113
14 | O=NN(CCCl)C(=O)NC1CCCCC1 [Lomustine] | 90.8 | 100 | 93.4 | 66.3 | 108 | 96.2 | 102 | 67
15 | CNC[C@H](O)c1ccc(O)c(O)c1 [Epinephrine bitartrate] | 99.2 | 98.8 | 97.2 | 6.86 | 101 | 102 | 98.4 | 3.42
16 | CN1[C@@H]2CC[C@H]1C[C@@H](OC(=O)c1c[nH]c3ccccc13)C2 [Tropisetron] | 99.6 | 103 | 100 | 104 | 98.7 | 101 | 104 | 66
17 | Cc1c(-c2ccc(O)cc2)n(Cc2ccc(OCCN3CCCCCC3)cc2)c2ccc(O)cc12 [Bazedoxifene HCl] | 107 | 99.8 | 101 | 84.1 | 98.6 | 97.9 | 105 | 45.6
18 | COC(=O)C1=C(C)NC(C)=C(C(=O)OCCN(C)Cc2ccccc2)C1c1cccc([N+](=O)[O-])c1 (stereo not drawn) [Nicardipine HCl] | 107 | 111 | 112 | 114 | 107 | 106 | 105 | 122
19 | Nc1[nH]cnc2ncnc1-2 [Adenine] | 101 | 97.9 | 98.1 | 109 | 102 | 95.5 | 98.6 | 106
20 | CN(C)CCC(c1ccccc1)c1ccccn1 (stereo not drawn) [Pheniramine Maleate] | 102 | 103 | 104 | 117 | 105 | 101 | 104 | 113
21 | Cc1ccc(C)c(OCCCC(C)(C)C(=O)O)c1 [Gemfibrozil] | 98.5 | 104 | 101 | 103 | 102 | 113 | 106 | 106
